APE1 inh – qHTS Assay for Inhibitors of the Human Apurinic/apyrimidinic Endonuclease 1 (APE1). DNA repair nuclease/redox regulator APEX1 (Homo sapiens), P27695. Potency, µM (top dose mostly 65.8 µM), inactives show at the highest dose activity change, negative = inhibition, most hits filed as inhibitors. 350,000 tested, 0.35% active. recombinant APE1, TAMRA/BHQ-2 abasic DNA cleavage fluorescence. AID 2517, 2012;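 note: plate controls were vehicle for no effect and reference inhibitor for full effect; nearly all actives have a fitted effect of over 55% in size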
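Readout is kinetic fluorescence (ex 525, em 598 nm) from cleavage of 50 nM TAMRA/BHQ-2 THF abasic duplex by 0.75 nM APE1, compound added 15 min beforehand at RT.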
Pol eta inh – qHTS for Inhibitors of Polymerase Eta; 390,000 tested, 1.2% active; Potency, µM (top dose mostly 114 µM), inactives show top-dose activity change, negative = inhibition, actives largely listed as inhibitors; recombinant Pol eta, fluorescent DNA replication assay; AID 588591, 2011; DNA polymerase eta (Homo sapiens), Q9Y253; note: % is set by controls: 0 for no effect and ±100 for the full control effect
Target sequence (Q9Y253 whole entry, looked up): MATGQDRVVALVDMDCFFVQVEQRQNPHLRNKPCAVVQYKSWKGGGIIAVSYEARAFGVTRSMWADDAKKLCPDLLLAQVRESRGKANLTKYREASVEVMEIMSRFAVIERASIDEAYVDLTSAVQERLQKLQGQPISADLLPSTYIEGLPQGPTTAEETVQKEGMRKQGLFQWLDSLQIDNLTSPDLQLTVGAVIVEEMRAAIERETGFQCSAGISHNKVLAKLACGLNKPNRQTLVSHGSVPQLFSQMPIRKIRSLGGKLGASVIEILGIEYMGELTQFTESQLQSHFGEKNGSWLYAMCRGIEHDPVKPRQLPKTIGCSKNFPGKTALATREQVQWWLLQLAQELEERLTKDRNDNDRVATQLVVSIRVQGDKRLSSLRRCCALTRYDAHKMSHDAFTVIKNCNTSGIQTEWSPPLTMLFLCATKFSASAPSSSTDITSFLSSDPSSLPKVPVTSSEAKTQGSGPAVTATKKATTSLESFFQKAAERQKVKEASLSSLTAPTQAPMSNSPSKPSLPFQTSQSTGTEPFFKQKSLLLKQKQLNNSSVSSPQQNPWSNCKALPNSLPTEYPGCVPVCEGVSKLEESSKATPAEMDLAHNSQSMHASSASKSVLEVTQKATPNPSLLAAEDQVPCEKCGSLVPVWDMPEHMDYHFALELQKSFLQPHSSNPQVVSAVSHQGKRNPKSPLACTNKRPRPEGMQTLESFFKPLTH
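Pol eta at 10 nM preincubated with compounds 15 min at room temperature; reaction started with fluorescent substrate (50 nM final) and read kinetically at 0 and 10 min.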
L3MBTL1 block – qHTS Assay for the Inhibitors of L3MBTL1. Lethal(3)malignant brain tumor-like protein 1 (Homo sapiens), Q9Y468. AlphaScreen L3MBTL1–H3K9me1 peptide binding. Potency, µM (titrated, usually from 57.1 µM), without a hit: at the highest dose activity, negative = inhibition, most hits filed as inhibitors. 230,000 tested, 0.66% active. AID 485360, 2010; note: % is set by controls: 0 for no effect and ±100 for the full control effect; nearly all actives have a fitted effect of over 60% in size
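Read-out is AlphaScreen signal from streptavidin donor and nickel chelate acceptor beads (10 ug/mL final each) bridging L3MBTL1 (50 nM) and biotinylated K9-monomethylated H3(1-15) peptide (75 nM), after 30 min compound exposure at room temperature.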
Pol iota inh – qHTS for Inhibitors of Polymerase Iota. 390,000 tested, 1% active. DNA polymerase iota (Homo sapiens), Q9UNA4. AID 588590, 2011. Pol iota fluorescent replication assay, 10 min. Potency, µM (titrated, usually from 115 µM), for inactives: top-dose activity, negative = inhibition, hits mostly inhibitors
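Fluorescent replication assay read twice, at 0 min and 10 min after adding 50 nM (final) substrate. Enzyme (10 nM) and compounds were first incubated 15 min at room temperature; enzyme-free buffer wells were negative controls.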
POLK inh – qHTS for Inhibitors of Polymerase Kappa; AID 588579, 2011; Potency, µM (titrated, usually from 107 µM), for inactives: at the top dose activity, negative = inhibition, most hits filed as inhibitors; 400,000 tested, 0.53% active; purified Pol kappa, fluorescent DNA synthesis assay, 10 min; note: % is set by controls: 0 for no effect and ±100 for the full control effect
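Pol kappa 10 nM + cpd, 15 min RT; start w/ substrate 50 nM final; fluorescence kinetic read, 0 and 10 min. Neg ctrl: buffer, no enzyme.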
Pol beta inh – qHTS Assay for Inhibitors of DNA Polymerase Beta. P06746. Pol beta primer extension/strand displacement, fluorescence kinetic. Potency, µM (doses to about 114 µM), inactives show at the highest dose activity change, negative = inhibition, hits mostly inhibitors. 340,000 tested, 1.3% active. AID 485314, 2010; note: % is set by controls: 0 for no effect and ±100 for the full control effect
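Homogeneous kinetic assay of primer extension and strand displacement by 10 nM Pol beta, preincubated 15 min at room temperature with compound before 50 nM substrate (final) was added. Read at 0 and 10 min; four-parameter Hill fit.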
Active calls of the source: *; ? = inconclusive; nt = no result shown; ! = not confirmed by another sample; [ ] = dose if it differs, or a comment. Shown are actives, neighbours in structure and some others; about 2.5% of the full set was active somewhere. Calls come from the whole dose curve; as a rule, active = well fitted curve in the direction sought with a large enough effect; inconclusive = small, poorly fitted or top-dose-only effect, or another doubt; inactive = no such curve, though single readings can be large; an effect the other way counts as inactive or inconclusive. Potency is the fitted concentration of half-maximal effect.

SMILES	APE1 inh	Pol eta inh	L3MBTL1 block	Pol iota inh	POLK inh	Pol beta inh
CCn1c(SCC(=O)Nc2cc(OC)ccc2OC)nc2c(c1=O)SCC2	-4.3%	-8.1%	nt	-1.4%	-4.1%	22.4µM*
CCSc1nnc(NC(=O)CSc2nnc(Cc3cccn3C)n2-c2ccc(C)cc2)s1	-0.6%	-18.2%	nt	50.1µM*	-16.4%	?
CC(NC(=O)/C(C#N)=C/c1ccc(OCC(=O)O)cc1)c1ccccc1 (stereo not drawn)	-0.3%	17.8µM*	-9.5%	?	-17.1%	-13.2%
CCC(C(=O)Nc1ccccc1)n1nc(-c2cc(C)ccc2C)ccc1=O (stereo not drawn)	nt	-11.7%	nt	10.8%	-10.2%	20.5%
COc1cc(/C=C(/C#N)C(=O)Nc2ccccc2)ccc1OCc1ccc(C(=O)O)cc1	-3.7%	79.4µM*	nt	0.4%	-4.0%	-3.5%
CCC(C(=O)O)n1c2ccccc2c2cn[nH]c(=O)c21 (stereo not drawn)	4.8%	?	nt	-9.1%	-30.5%	22.4µM*
c1ccc2c(NCCc3c[nH]c4ccccc34)c3ccccc3nc2c1	?	?	nt	?	-3.4%	12.6µM*
O=C1CSC(=S)N1/N=C/c1cc(Br)ccc1O	3.3%	nt	nt	nt	nt	-1.2%
COc1cc(N(C(C)=O)c2ccc(O)cc2)c2ncccc2c1	nt	0.6%	nt	nt	nt	nt
COc1ccc(C2C(C(C)=O)=C(C)N=c3s/c(=C\c4ccco4)c(=O)n32)c(OC)c1 (stereo not drawn)	?	2.3%	?	?	-32.0%	35.5µM*
Cc1ccc(NC(=O)C2CCN(S(=O)(=O)c3ccc4c(c3)NC(=O)C(C)S4)CC2)cc1Cl (stereo not drawn)	-5.8%	-6.9%	nt	1.6%	1.2%	-2.6%
COc1cc(Cl)c(NC2=CC(=O)C(=O)c3ccccc32)c(OC)c1	26.6%	56.2µM*	?	?	-0.8%	nt
CCOc1ccc(CN(C)C(=O)CNC(=O)Cc2cccc3ccccc23)cc1	62.2%	-11.9%	nt	24.9%	6.8%	2.8%
CCCCN(Cc1ccco1)S(=O)(=O)c1ccc(-c2ccc(=O)[nH]n2)s1	31.3%	20.3%	nt	25.0%	-19.1%	0.2%
COc1cccc(Nc2ncccc2C(=O)NCc2ccccc2)c1	-4.3%	?	2.9%	5.6%	-17.2%	89.1µM*
CCOc1ccc(CCNC(=O)Cn2c(=O)c3cccn3c3cccnc32)cc1	-1.6%	-20.5%	nt	11.2%	-14.8%	100µM*
CO/N=C(/C(=O)N[C@@H]1C(=O)N2C(C(=O)O)=CCS[C@H]12)c1csc(N)n1	nt	nt	nt	nt	0.1%[19.4 µM]	nt
CCOC(=O)COc1ccc(C(=O)c2ccccc2)c(O)c1	7.1%	-12.0%	8.7%	?	3.2%	12.1%
Cc1ccc(N2CC(c3nnc(NC(=O)c4ccco4)s3)CC2=O)cc1C (stereo not drawn)	nt	3.0%	nt	1.4%	4.5%	13.1%
COc1ccc(NC2CCCN(C(=O)c3cccc(C)n3)C2)cc1OC (stereo not drawn)	-5.5%	-2.2%	nt	50.1µM*	?	3.4%
O=C(CN1CCCCCCC1)N/N=C/c1ccc([N+](=O)[O-])o1	25.5%	?	?	44.7µM*	?	?
Cc1cc(C)n(-c2nc(N(c3ccccc3)c3ccccc3)nc(-n3nc(C)cc3C)n2)n1	5.3%	-13.7%	3.98µM*	6.6%	2.8%	-8.4%

Compound activity (PubChem)
